Among the data in paper PMC12529666, “Dysregulation of AGO2-miRNA dynamics underlies the AGO2-associated Lessel–Kreienkamp syndrome” are binding signal values, retold here.

Common to all, as to experiment: RNA Bind-n-Seq (nitrocellulose filter binding and sequencing); miR-122 guide loaded in AGO2; 60 min incubation; 30 mM Tris pH 8.0, 100 mM potassium acetate, 2 mM magnesium acetate, 0.5 mM TCEP, 0.005% NP-40, 0.01 mg/ml yeast tRNA; 3 nM AGO2-miR-122, 100 nM RNA library; 60; high values mean tight binding
Holding throughout (conditions): protein: recombinant; tags: His6 (N-terminal, pFastBac HTA)

The target in one assay is AGO2 L192P (Homo sapiens, UniProt Q9UKV8 1-859, L192P;S387D;S824A;S828D;S831D;S834A). The essentials:
(§1)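 Fold enrichment is each target's read fraction divided by its read fraction in the input library. Sf9 insect cells expressed His-tagged AGO2 from baculovirus; the protein was loaded with a synthetic guide RNA and purified by Ni-NTA and a biotinylated capture oligo. The bound RNA was extracted, reverse-transcribed, barcode-amplified and sequenced on Illumina.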

For another assay, the target named is AGO2 A367P (Homo sapiens, UniProt Q9UKV8 1-859, A367P;S387D;S824A;S828D;S831D;S834A). The essentials: as §1
For the next assay, the target named is AGO2 T357M (Homo sapiens, UniProt Q9UKV8 1-859, T357M;S387D;S824A;S828D;S831D;S834A). The method, boiled down:
as §1

The target in a further assay is AGO2 F182del (Homo sapiens, UniProt Q9UKV8 1-859, S387D;S824A;S828D;S831D;S834A;del182-182). The method, boiled down: as §1
Chain of AGO2 F182del (Q9UKV8 other isoform, or with tags, fused parts or gaps S387D;S824A;S828D;S831D;S834A;del182-182): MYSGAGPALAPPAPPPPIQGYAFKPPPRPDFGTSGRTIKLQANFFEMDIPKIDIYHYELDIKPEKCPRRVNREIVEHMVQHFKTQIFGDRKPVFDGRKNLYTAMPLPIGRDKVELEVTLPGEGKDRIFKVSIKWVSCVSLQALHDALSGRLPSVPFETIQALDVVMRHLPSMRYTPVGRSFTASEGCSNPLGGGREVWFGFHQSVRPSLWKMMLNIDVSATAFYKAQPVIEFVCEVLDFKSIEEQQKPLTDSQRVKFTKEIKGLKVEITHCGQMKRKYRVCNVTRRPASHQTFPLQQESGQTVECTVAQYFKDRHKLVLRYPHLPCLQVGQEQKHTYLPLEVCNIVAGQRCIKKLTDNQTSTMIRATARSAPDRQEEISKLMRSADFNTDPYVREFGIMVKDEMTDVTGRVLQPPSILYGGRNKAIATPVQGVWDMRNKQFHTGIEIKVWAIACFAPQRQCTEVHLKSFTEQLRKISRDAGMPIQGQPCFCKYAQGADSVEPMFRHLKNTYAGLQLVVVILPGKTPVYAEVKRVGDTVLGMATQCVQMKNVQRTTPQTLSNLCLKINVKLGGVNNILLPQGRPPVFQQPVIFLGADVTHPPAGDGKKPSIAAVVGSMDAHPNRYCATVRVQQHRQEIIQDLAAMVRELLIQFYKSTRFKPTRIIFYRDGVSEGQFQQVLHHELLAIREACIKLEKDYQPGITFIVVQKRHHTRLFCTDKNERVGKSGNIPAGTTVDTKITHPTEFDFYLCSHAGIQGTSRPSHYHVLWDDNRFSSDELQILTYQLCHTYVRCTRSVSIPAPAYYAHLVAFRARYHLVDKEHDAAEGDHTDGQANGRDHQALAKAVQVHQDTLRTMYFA

Chain of AGO2 T357M (Q9UKV8 whole entry T357M/S387D/S824A/S828D/S831D/S834A): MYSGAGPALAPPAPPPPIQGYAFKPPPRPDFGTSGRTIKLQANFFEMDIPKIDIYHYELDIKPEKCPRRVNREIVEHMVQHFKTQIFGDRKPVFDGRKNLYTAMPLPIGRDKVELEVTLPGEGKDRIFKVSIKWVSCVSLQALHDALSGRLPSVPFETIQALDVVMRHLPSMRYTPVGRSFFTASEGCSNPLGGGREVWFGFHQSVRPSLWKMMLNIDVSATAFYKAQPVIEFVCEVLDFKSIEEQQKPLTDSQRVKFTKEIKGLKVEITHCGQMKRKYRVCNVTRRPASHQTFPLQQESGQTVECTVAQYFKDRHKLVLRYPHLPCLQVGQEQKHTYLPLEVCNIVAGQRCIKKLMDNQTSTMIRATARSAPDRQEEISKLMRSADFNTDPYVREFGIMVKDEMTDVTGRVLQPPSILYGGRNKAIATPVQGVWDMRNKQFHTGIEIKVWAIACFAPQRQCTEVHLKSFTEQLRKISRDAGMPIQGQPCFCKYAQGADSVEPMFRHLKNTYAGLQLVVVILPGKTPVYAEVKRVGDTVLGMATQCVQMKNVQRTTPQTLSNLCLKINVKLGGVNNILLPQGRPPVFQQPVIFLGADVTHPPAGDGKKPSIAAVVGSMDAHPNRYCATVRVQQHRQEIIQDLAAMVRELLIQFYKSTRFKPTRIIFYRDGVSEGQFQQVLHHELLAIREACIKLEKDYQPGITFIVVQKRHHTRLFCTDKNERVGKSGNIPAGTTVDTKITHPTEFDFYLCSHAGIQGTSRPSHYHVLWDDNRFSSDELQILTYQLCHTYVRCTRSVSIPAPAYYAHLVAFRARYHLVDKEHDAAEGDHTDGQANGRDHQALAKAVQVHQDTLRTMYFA
Chain of AGO2 A367P (Q9UKV8 whole entry A367P/S387D/S824A/S828D/S831D/S834A): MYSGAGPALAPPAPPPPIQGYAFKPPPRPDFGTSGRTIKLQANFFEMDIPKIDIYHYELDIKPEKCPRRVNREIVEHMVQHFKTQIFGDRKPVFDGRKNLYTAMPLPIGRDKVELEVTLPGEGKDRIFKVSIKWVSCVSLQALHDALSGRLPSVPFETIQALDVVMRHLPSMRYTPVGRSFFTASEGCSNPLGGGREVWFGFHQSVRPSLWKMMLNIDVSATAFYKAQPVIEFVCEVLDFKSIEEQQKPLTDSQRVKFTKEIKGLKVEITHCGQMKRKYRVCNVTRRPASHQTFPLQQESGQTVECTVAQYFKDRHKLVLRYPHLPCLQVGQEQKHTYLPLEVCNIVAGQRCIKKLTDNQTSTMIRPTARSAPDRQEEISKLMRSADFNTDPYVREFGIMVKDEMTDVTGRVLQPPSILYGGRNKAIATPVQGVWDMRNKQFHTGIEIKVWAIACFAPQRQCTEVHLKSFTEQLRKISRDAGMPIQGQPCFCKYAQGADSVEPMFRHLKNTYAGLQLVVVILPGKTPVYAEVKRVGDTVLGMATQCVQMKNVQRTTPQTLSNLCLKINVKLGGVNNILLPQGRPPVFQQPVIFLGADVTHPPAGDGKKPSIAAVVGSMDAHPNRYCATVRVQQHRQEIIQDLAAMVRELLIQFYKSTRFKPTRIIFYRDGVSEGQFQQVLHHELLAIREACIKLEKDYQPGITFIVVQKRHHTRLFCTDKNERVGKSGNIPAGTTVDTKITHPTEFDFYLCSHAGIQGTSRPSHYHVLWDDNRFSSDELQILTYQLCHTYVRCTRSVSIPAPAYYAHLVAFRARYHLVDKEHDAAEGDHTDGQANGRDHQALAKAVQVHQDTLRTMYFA
Chain of AGO2 L192P (Q9UKV8 whole entry L192P/S387D/S824A/S828D/S831D/S834A): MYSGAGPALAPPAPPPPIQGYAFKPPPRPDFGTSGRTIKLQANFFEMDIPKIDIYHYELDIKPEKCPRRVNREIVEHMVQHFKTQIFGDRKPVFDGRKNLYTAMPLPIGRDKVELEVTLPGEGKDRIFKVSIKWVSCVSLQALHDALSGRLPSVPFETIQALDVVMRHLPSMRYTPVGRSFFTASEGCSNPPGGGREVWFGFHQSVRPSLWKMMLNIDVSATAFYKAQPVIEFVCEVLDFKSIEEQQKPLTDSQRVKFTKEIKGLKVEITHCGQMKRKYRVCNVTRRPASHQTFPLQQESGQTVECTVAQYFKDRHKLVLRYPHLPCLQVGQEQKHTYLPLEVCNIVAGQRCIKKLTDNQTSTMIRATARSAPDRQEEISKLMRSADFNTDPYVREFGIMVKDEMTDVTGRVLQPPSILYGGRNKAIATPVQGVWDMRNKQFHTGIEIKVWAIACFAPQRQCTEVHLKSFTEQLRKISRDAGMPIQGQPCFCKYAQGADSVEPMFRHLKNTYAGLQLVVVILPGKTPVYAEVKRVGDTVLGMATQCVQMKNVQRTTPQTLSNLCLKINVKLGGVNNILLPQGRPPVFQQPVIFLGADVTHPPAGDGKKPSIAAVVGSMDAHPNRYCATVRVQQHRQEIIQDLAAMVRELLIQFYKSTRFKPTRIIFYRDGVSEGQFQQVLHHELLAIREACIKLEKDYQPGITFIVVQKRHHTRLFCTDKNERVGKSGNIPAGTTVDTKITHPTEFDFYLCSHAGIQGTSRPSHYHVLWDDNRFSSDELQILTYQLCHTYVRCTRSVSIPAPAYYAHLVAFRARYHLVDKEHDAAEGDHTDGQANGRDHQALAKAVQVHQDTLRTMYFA

B1: ATACTTTG (ssRNA)
RNA 1: GAGUUCUACAGUCCGACGAUCCCAACAUACUUUGCACCUGGAAUUCUCGGGUGCCAA
RNA 2: UGGAGUGUGACAAUGGUGUUUG
DNA 1: GATCGTCGGACTGTAGAACTC
DNA 2: TTGGCACCCGAGAATTCCA
modifications: constant regions annealed to DNA blockers; guide miR-122 5' phosphate
As to B1, the binding signal is 0.38 fold enrichment over input with AGO2 L192P, 0.138 fold enrichment over input with AGO2 A367P and 0.553 fold enrichment over input with AGO2 T357M.

B2: ATGCCTTG (ssRNA)
RNA 1: GAGUUCUACAGUCCGACGAUCCCAACAUGCCUUGCACCUGGAAUUCUCGGGUGCCAA
RNA 2: UGGAGUGUGACAAUGGUGUUUG
DNA 1: GATCGTCGGACTGTAGAACTC
DNA 2: TTGGCACCCGAGAATTCCA
modifications: constant regions annealed to DNA blockers; guide miR-122 5' phosphate
Consider B2, for which the figures for the binding signal in the assay with AGO2 L192P, with AGO2 A367P and with AGO2 T357M were 0.356 fold enrichment over input, 0.131 fold enrichment over input and 0.51 fold enrichment over input, respectively.

B3: ATACTCTA (ssRNA)
RNA 1: GAGUUCUACAGUCCGACGAUCCCAACAUACUCUACACCUGGAAUUCUCGGGUGCCAA
RNA 2: UGGAGUGUGACAAUGGUGUUUG
DNA 1: GATCGTCGGACTGTAGAACTC
DNA 2: TTGGCACCCGAGAATTCCA
modifications: constant regions annealed to DNA blockers; guide miR-122 5' phosphate
For B3, the binding signal with AGO2 L192P is 0.437 fold enrichment over input; with AGO2 A367P, 0.187 fold enrichment over input; with AGO2 T357M it was 0.545 fold enrichment over input; with AGO2 F182del, 0.128 fold enrichment over input.

B4: GCATCTCG (ssRNA)
RNA 1: GAGUUCUACAGUCCGACGAUCCCAACGCAUCUCGCACCUGGAAUUCUCGGGUGCCAA
RNA 2: UGGAGUGUGACAAUGGUGUUUG
DNA 1: GATCGTCGGACTGTAGAACTC
DNA 2: TTGGCACCCGAGAATTCCA
modifications: constant regions annealed to DNA blockers; guide miR-122 5' phosphate
For the molecule B4, the binding signal in the assay with AGO2 L192P was 0.321 fold enrichment over input; with AGO2 A367P, 0.121 fold enrichment over input; with AGO2 T357M, 0.4 fold enrichment over input.

B5: ACGCCTCG (ssRNA)
RNA 1: GAGUUCUACAGUCCGACGAUCCCAACACGCCUCGCACCUGGAAUUCUCGGGUGCCAA
RNA 2: UGGAGUGUGACAAUGGUGUUUG
DNA 1: GATCGTCGGACTGTAGAACTC
DNA 2: TTGGCACCCGAGAATTCCA
modifications: constant regions annealed to DNA blockers; guide miR-122 5' phosphate
Consider B5, for which the binding signal was 0.351 fold enrichment over input with AGO2 L192P, 0.15 fold enrichment over input in the assay with AGO2 A367P and 0.48 fold enrichment over input with AGO2 T357M.

B6: ATACCCTG (ssRNA)
RNA 1: GAGUUCUACAGUCCGACGAUCCCAACAUACCCUGCACCUGGAAUUCUCGGGUGCCAA
RNA 2: UGGAGUGUGACAAUGGUGUUUG
DNA 1: GATCGTCGGACTGTAGAACTC
DNA 2: TTGGCACCCGAGAATTCCA
modifications: constant regions annealed to DNA blockers; guide miR-122 5' phosphate
Regarding B6, the binding signal with AGO2 L192P was 0.364 fold enrichment over input; with AGO2 A367P it was 0.126 fold enrichment over input; with AGO2 T357M it was 0.522 fold enrichment over input.

B7: ATATTCCG (ssRNA)
RNA 1: GAGUUCUACAGUCCGACGAUCCCAACAUAUUCCGCACCUGGAAUUCUCGGGUGCCAA
RNA 2: UGGAGUGUGACAAUGGUGUUUG
DNA 1: GATCGTCGGACTGTAGAACTC
DNA 2: TTGGCACCCGAGAATTCCA
modifications: constant regions annealed to DNA blockers; guide miR-122 5' phosphate
Regarding B7, the binding signal with AGO2 L192P was 0.389 fold enrichment over input; with AGO2 A367P, 0.136 fold enrichment over input; with AGO2 T357M, 0.541 fold enrichment over input.

B8: ATGTTCCG (ssRNA)
RNA 1: GAGUUCUACAGUCCGACGAUCCCAACAUGUUCCGCACCUGGAAUUCUCGGGUGCCAA
RNA 2: UGGAGUGUGACAAUGGUGUUUG
DNA 1: GATCGTCGGACTGTAGAACTC
DNA 2: TTGGCACCCGAGAATTCCA
modifications: constant regions annealed to DNA blockers; guide miR-122 5' phosphate
As to B8, the binding signal in the assay with AGO2 L192P is 0.352 fold enrichment over input; with AGO2 A367P it was 0.121 fold enrichment over input; with AGO2 T357M, 0.475 fold enrichment over input.

B9: ATGCCCTA (ssRNA)
RNA 1: GAGUUCUACAGUCCGACGAUCCCAACAUGCCCUACACCUGGAAUUCUCGGGUGCCAA
RNA 2: UGGAGUGUGACAAUGGUGUUUG
DNA 1: GATCGTCGGACTGTAGAACTC
DNA 2: TTGGCACCCGAGAATTCCA
modifications: constant regions annealed to DNA blockers; guide miR-122 5' phosphate
As for B9, the binding signal is 0.457 fold enrichment over input with AGO2 L192P, 0.166 fold enrichment over input with AGO2 A367P and 0.544 fold enrichment over input with AGO2 T357M.

B10: GCATCCCG (ssRNA)
RNA 1: GAGUUCUACAGUCCGACGAUCCCAACGCAUCCCGCACCUGGAAUUCUCGGGUGCCAA
RNA 2: UGGAGUGUGACAAUGGUGUUUG
DNA 1: GATCGTCGGACTGTAGAACTC
DNA 2: TTGGCACCCGAGAATTCCA
modifications: constant regions annealed to DNA blockers; guide miR-122 5' phosphate
B10: the binding signal with AGO2 L192P was 0.376 fold enrichment over input; with AGO2 A367P, 0.143 fold enrichment over input; in the assay with AGO2 T357M it was 0.478 fold enrichment over input.

B11: GCATTTTG (ssRNA)
RNA 1: GAGUUCUACAGUCCGACGAUCCCAACGCAUUUUGCACCUGGAAUUCUCGGGUGCCAA
RNA 2: UGGAGUGUGACAAUGGUGUUUG
DNA 1: GATCGTCGGACTGTAGAACTC
DNA 2: TTGGCACCCGAGAATTCCA
modifications: constant regions annealed to DNA blockers; guide miR-122 5' phosphate
As to B11, the results for the binding signal with AGO2 L192P, with AGO2 A367P and in the assay with AGO2 T357M were 0.36 fold enrichment over input, 0.127 fold enrichment over input and 0.449 fold enrichment over input, respectively.
